Shown are actives, neighbours in structure and some others; about 10% of the full set was active somewhere.
Six1-Eya2 blk = Six1/Eya2 interaction inhibition. activity change, % (test concentration not listed). AlphaScreen GST-Six1/His-Eya2 binding, biochemical; active compounds read low. Q15475+O00167. actives 0.56% (n = 360,000); in the data active means activity change below about -65%; inconclusive means mostly about -30% to -63%; further: on the % scale 0 is the no-effect control and ±100 the full control effect
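AlphaScreen luminescence read after one hour at 37 °C in darkness. Pin-transferred compounds met GST-Six1 and His-Eya2 protein (5X stock 250 nM/500 nM) plus glutathione donor and Ni-chelate acceptor beads (5X, 50 ug/mL).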
G9a block = inhibitors of human histone lysine methyltransferase G9a; Q96KQ7; actives 8.8% (n = 350,000); Potency, µM (series often up to 102 µM), for the others: at the top dose activity, negative = inhibition, actives largely listed as inhibitors; G9a H3K9 monomethylation, AlphaScreen, 2 h; further: potency means the concentration at half of the fitted maximal effect; on the % scale 0 is the no-effect control and ±100 the full control effect; nearly all actives have a fitted effect of over 75% in size
Target sequence (Q96KQ7 913-1193 limits assumed): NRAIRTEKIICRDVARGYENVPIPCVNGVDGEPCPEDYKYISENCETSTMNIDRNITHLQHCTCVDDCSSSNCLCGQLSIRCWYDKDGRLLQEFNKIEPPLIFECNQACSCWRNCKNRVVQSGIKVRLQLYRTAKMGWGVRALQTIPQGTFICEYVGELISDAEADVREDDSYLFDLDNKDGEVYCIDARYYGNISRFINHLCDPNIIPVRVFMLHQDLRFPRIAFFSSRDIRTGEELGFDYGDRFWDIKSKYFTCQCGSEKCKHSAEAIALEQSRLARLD
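Step 1: enzyme (final 20 nM) with compound, 15 min RT. Step 2: substrate peptide 500 nM and SAM 20 uM, 2 h RT. Step 3: anti-H3K9me1 antibody and AlphaScreen beads, 10 min, then plate read.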
HP1b chromo inh = inhibitors of HP1-beta chromodomain binding to methylated histone tails. P83916. AlphaScreen HP1-beta / biotin-H3K9me3 peptide binding. Potency, µM (top dose mostly 114 µM), inactives show top-dose activity change, negative = inhibition, most hits filed as inhibitors. actives 0.56% (n = 390,000); further: potency means the concentration at half of the fitted maximal effect; nearly all actives have a fitted effect of over 70% in size
Target sequence (P83916 whole entry, looked up): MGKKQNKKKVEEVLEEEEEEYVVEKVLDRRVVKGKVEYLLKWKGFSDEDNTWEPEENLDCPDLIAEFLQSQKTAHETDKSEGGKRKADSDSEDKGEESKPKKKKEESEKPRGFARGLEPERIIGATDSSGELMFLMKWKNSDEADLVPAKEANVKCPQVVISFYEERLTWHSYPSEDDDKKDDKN
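HP1-beta protein (50 nM final) preincubated 30 min at room temperature with biotinylated H3(1-18)K9me3 peptide (50 nM) in PBS pH 7.4, 0.01% Tween-20, then compound added for 30 min. AlphaScreen streptavidin donor/nickel chelate acceptor beads (10 ug/mL final), 30 min dark, luminescence read.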
CtBP-E1A inh = CtBP/E1A binding inhibition; AlphaScreen GST-E1A/His-CtBP binding, 1536-well; active compounds read low; activity change, % (test concentration not listed); actives 0.49% (n = 340,000); AID 651724; in the data active means activity change below about -65%; inconclusive means mostly about -30% to -63%; further: on the % scale 0 is the no-effect control and ±100 the full control effect
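Steps: dispense buffer (Tris pH 8.0, NaCl 300 mM, TCEP 1 mM, BSA, Tween 20); add 5X protein mix (GST-E1A, His-CtBP, 125 nM each); pin 23 nL compound; 2 h at 37 °C, dark; add 5X beads (50 ug/mL); 1 h; read.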
BAZ2B block = inhibitors of human BAZ2B bromodomain | AID 504333 | actives 4.4% (n = 360,000) | Potency, µM (highest dose often 114 µM), for inactives: at the top dose activity change, negative = inhibition, actives largely listed as inhibitors | AlphaScreen BAZ2B-H3K14Ac peptide displacement | Q9UIF8; further: potency means the concentration at half of the fitted maximal effect; on the % scale 0 is the no-effect control and ±100 the full control effect; nearly all actives have a fitted effect of over 60% in size
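Complex of BAZ2B and biotin-H3K14Ac (50 nM apiece) forms over 30 min at RT, then faces library compounds up to 110 uM for another 30 min; AlphaScreen beads added, 20 min dark incubation, luminescence read.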
JMJD2A Tudor = blocks the human JMJD2A Tudor domain. AlphaScreen JMJD2A-Tudor / H3K4me3 peptide binding. actives 4.4% (n = 390,000). Potency, µM (titrated, usually from 114 µM), inactives show at the highest dose activity change, negative = inhibition, actives largely listed as inhibitors; further: potency means the concentration at half of the fitted maximal effect; on the % scale 0 is the no-effect control and ±100 the full control effect; nearly all actives have a fitted effect of over 50% in size
An asterisk follows results filed as active; ? = inconclusive; · = not tested or not shown; [ ] = remark or other dose. Unless noted, the call rests on the fitted dose curve; in most records, active means well fitted inhibition curve with a large enough effect; inconclusive means small, poorly fitted or top-dose-only effect; inactive means no such curve, though single readings can be large or run the other way.

SMILES | Six1-Eya2 blk | G9a block | HP1b chromo inh | CtBP-E1A inh | BAZ2B block | JMJD2A Tudor
Cc1ccccc1CS(=O)(=O)c1nnc([C@H](CC(C)C)NC(=O)OC(C)(C)C)o1 | -9.4 | 35.5µM* | 20.8% | -1.7 | 4.6% | -24.1%
CCOC(=O)CCC(=O)NNC(=O)COc1ccc(C(C)C)cc1Br | 12.9 | -21.7% | 27.6% | · | -22.6% | -11.6%
Cc1ccc(-c2nc3ccccc3c(=O)n2NC(=S)N(C)C)cc1 | -2.5 | 3.98µM* | ? | 20.7 | 7.4% | -10.7%
NNC(=O)c1ccc(CSc2n[nH]c(=O)[nH]c2=O)cc1 | -3.0 | 3.98µM* | 11.4% | -27.9 | -14.6% | -12.0%
Cc1cccc(N2CCN(C(=O)c3ccc4c(c3)NC(=O)C(CSCc3ccc(F)cc3)N4)CC2C)c1 (stereo unspecified) | · | 14.1µM* | · | · | -27.8%[57.1 µM] | ·
O=C1c2ccccc2C(c2nnnn2-c2ccc3c(c2)OCCO3)N1CCCn1ccnc1 (stereo unspecified) | 24.7 | · | · | 27.0 | · | ·
Cc1nc(-c2ccc([S+](=O)([O-])N3CCN([S+](=O)([O-])c4c(F)cccc4F)CC3)s2)cs1 | · | · | · | · | · | -10.3%
O=C(Nc1nnc(-c2ccco2)o1)c1ccc(S(=O)(=O)N2CCCC2)cc1 | -4.4 | ? | 48.2% | -13.9 | · | -8.4%
CCOc1ccc(-c2nc(CN(Cc3ccccc3)C[C@@H]3CCC(=O)N3)c(C)o2)cc1 | -14.8 | 44.7µM* | 6.6% | 3.9 | ? | -24.8%
CCOc1ccc(CN2CCNC(=O)C2CC(=O)NCc2ccccn2)cc1 (stereo unspecified) | -8.3 | ? | 42.3% | -8.9 | -2.5% | -2.7%
Cc1cccc(NC(=O)Oc2ccc(Cl)c3cccnc23)c1 | -91.9* | · | · | ? | · | ·
S=C(NCCc1ccccc1)N1CCN(Cc2ccccc2)CC1 | ? | ? | ? | -14.5 | 56.2µM* | 4.47µM*
COCCCN1C(=O)C(=O)/C(=C(/O)c2ccccc2)C1c1ccc2c(c1)OCO2 (stereo unspecified) | -1.5 | 56.2µM* | 20.4% | 8.5 | -35.1% | ?
O=C(Nc1sc2c(c1C(=O)O)CCC2)C(=O)N1CCOCC1 | -9.2 | 39.8µM* | -22.4% | · | 50.1µM* | ?
Cc1ccccc1NC(=O)C(=O)NCC1(c2ccccc2)CCCC1 | · | 0.6%[59 µM] | 31.8% | · | 2.7% | 5.0%
CC(C)(C)OC(=O)N[C@@H](Cc1ccccc1)c1nnc(S(=O)(=O)Cc2cccc(F)c2)o1 | 0.4 | 35.5µM* | 76.7% | -2.1 | -0.1% | -6.6%
CCOc1cc(C(c2c(C)[nH][nH]c2=O)c2c(C)[nH][nH]c2=O)ccc1OCc1ccc([N+](=O)[O-])cc1 | -10.8 | ? | 3.6% | -6.9 | -30.9% | ?
O=C(O)C1Cc2ccccc2CN1C(=O)COc1ccc(Br)cc1 (stereo unspecified) | -10.7 | 50.1µM* | 6.0% | 1.4 | · | ?
CCOC(=O)CC1=NN(c2ccccc2)C(=O)/C1=C\c1ccc(OC)cc1OC | 4.9 | 10µM* | 15.8µM* | -3.2 | 11.2µM* | 14.1µM*
Cc1ccc(/C=[N+](\[O-])c2ccc(N(C)C)cc2)c2nsnc12 | ? | 8.91µM* | 28.2µM* | -24.5 | 31.6µM* | 25.1µM*
O=C(C1=C(O)C(=O)N(CCN2CCOCC2)C1c1cccc(O)c1)c1cc2ccccc2o1 (stereo unspecified) | -3.0 | 50.1µM* | 1.8% | 6.3 | ? | ?
CCc1ccc(NC(=O)Cn2nnc(-c3ccc(C)cc3-n3cnnn3)n2)cc1 | 0.6 | 2.8% | 29.7% | · | -20.6% | -3.7%
NC(=O)c1cc(N2C(=O)C=CC2=O)ccc1Cl | -9.1 | 1.26µM* | ? | 4.0 | ? | 25.1µM*
CCOc1ccc(NC(=S)Nc2cccc3cnccc23)cc1 | -7.4 | ? | -11.4% | -12.5 | -13.9% | -12.8%
C#CCOCCOCCOCCNc1nc(N2CCN(C(=O)CCCCCCCCCCNC(=O)[C@H](CO)n3cc(CCCSC)nn3)CC2)nc(N2CCN(C(=O)CCCCCCCCCCNC(=O)[C@H](CCCCN)n3cc(C[C@@H](C)CC)nn3)CC2)n1 | · | -46.4%[12.7 µM] | · | · | ? | ·
SMILES | Six1-Eya2 blk | G9a block | HP1b chromo inh | CtBP-E1A inh | BAZ2B block | JMJD2A Tudor
COc1ccccc1OCCCC(=O)Nc1ccc(N2CCOCC2)cc1 | -9.9 | ? | 29.6% | -1.2 | -12.5% | -12.0%
CC(C)Cc1cc(C(=O)N(C)C2CCCN(Cc3ccccc3F)C2)n(C)n1 (stereo unspecified) | 1.9 | 89.1µM* | 53.8% | -17.0 | -9.4%[57.1 µM] | -17.8%
CCNc1ncc2nc(-c3ccc(OC)cc3)c(=O)n(CCOC)c2n1 | · | 4.9%[0.501 µM] | · | · | · | ·
Cc1c(C(=O)N2c3ccccc3CC2C)oc2ccccc12 (stereo unspecified) | 18.0 | 150.8% | 83.4% | 30.2 | 40.0% | 95.5%
Cc1ccccc1-n1nnnc1SC(C)C(=O)Nc1ccc(N2CCN(C)CC2)cc1 (stereo unspecified) | -13.5 | -8.0%[12.7 µM] | -1.2% | -3.4 | ? | ?
C(=N\Nc1nn2cnnc2c2ccccc12)/c1ccco1 | -71.6* | -23.8% | 7.2% | -3.1 | 0.0% | -11.1%
CCC(C)NCCCCOc1ccc(Cl)cc1C (stereo unspecified) | 4.2 | ? | -20.0% | 6.9 | -13.5% | 14.1µM*
O=C(NCc1ccccc1Cl)c1ccc[nH]1 | -4.0 | -3.7% | 30.1% | 0.7 | -21.7% | 0.0%[57.1 µM]
COc1ccc2oc(C(=O)OCC(=O)N(C)CC(=O)Nc3ccc(F)cc3)c(C)c2c1 | -8.2 | -26.6%[0.501 µM] | 7.1% | 4.4 | -17.4% | -16.7%
COCCOc1ccc(C(F)(F)F)cc1Nc1nc2ccccc2o1 | 6.9 | ? | 29.6% | 11.0 | 13.0% | 28.2µM*
Cc1nnc(N2CCN(c3cccc(C(F)(F)F)c3)CC2)c2c1nnn2Cc1ccccc1 | · | 8.4%[59 µM] | 34.3% | · | 0.8% | -12.3%
Cc1cc(Cl)c2oc(C(=O)N(C)C3CCOC3)c(C)c2c1 (stereo unspecified) | 3.6 | -7.3% | 5.8% | -13.0 | -17.4% | 14.1µM*
Cn1cc(CN2CCC(C(=O)NC(c3ccc(-c4ccccc4)cc3)c3cnccn3)CC2)c2ccccc21 (stereo unspecified) | -20.2 | · | · | -15.2 | · | ·
CCNC(=S)NS(=O)(=O)c1ccc(Cl)cc1 | -0.3 | ? | -11.1% | -0.6 | -1.8% | 25.1µM*
CCn1c(=O)cc(SCC(=O)N2CCN(C(=O)c3ccco3)CC2)c2ccccc21 | -7.5 | -38.5% | 28.0% | -11.0 | -9.7% | -8.2%
O=C1NC[C@H](CCCCN2C[C@H](Cc3ccccc3)N(CC3CCCCC3)C(=O)C2=O)N(CC2CCCCC2)C1=O | 24.9 | · | · | 0.0 | · | ·
Cc1ccc(Cl)cc1N1CCN(C(=O)c2cc3c(=O)[nH]c4ccccc4c3n2C)CC1 | -3.1 | -24.9% | 26.2% | 0.8 | ? | -0.3%
Cc1ccccc1NC(=O)Cc1nc(COC(=O)c2cccc([N+](=O)[O-])c2)cs1 | 4.0 | ? | 14.4% | 2.4 | 3.1% | -12.5%
Cc1c(C(=O)Nc2ccccc2)cn2c(nc3ccccc32)c1C#N | -7.8 | -5.4%[59 µM] | 8.7% | -16.3 | 6.1% | -7.4%
